# Measured values taken from ChEMBL document CHEMBL4513216, “Probing the Open Global Health Chemical Diversity Library for Multistage-Active Starting Points for Next-Generation Antimalarials” (ACS Infect Dis, 2020).
# The whole screen tested about 65,000 compounds, of which about 2,100 (3.2%) showed an effect of 50% or more. The median lay at about -52%. The entries come from a sample that favours strong results as a whole.
# Test system: Plasmodium falciparum
# Assay: Screen against P. falciparum Asexual Blood Stage (ABS), at 5uM
# Format: functional, Dd2
# Details: tested at 5 uM
row,Compound,INHIBITION [%]
1,O=C(N1CCCC1)N1CCC2(CCCN(CCOc3ccccc3)C2)C1 (stereo not drawn),-1.79
2,COc1ccc(F)c(CN2CCCC(O)(CNCc3ccon3)C2=O)c1 (stereo not drawn),-19
3,CCCn1ccnc1-c1nccn1CCn1cnnc1,-36
4,CC(NC(=O)NCCCc1n[nH]c(N)c1C#N)c1cccc(Cl)c1 (stereo not drawn),0.414
5,Cc1cc2ccccc2n1CCC(=O)N1CCC2(CC1)CNC(=O)C2,-33.5
6,Cn1nc(CN2CCCC2)c2c1CN(c1cnccn1)CC2,-56
7,Fc1cccc(-n2cc(CN3CCCCC3CCn3ccnc3)cn2)c1 (stereo not drawn),68.9
8,CCN1CCc2cc(-c3cncn3CC(=O)NC(C)(C)C)ccc21,66.2
9,Cc1ccsc1CN1C[C@@H]2COC[C@]2(CNC(=O)c2ccco2)C1,21.9
10,CCC[C@@H]1CN(C(=O)c2cc3ccccc3cc2O)C[C@H]1N(C)C,52.8
11,CS(=O)(=O)C1(C(=O)NC2CCc3nccn3C2)CCCC1 (stereo not drawn),-105
12,CN(C)S(=O)(=O)N1CC[C@]2(O)CCN(Cc3cccc(C#N)c3)C[C@@H]2C1,-58.1
13,Cc1cc2c(cc1NC(=O)NC(C)(C)C)OCO2,-23.5
14,Cc1nc(C)n(CC2CCCN2CC(=O)Nc2ccncc2)n1 (stereo not drawn),-153
15,N#CCCN(CCC#N)Cc1ccc(Br)c2cccnc12,-103.4
16,Cc1cnc(C(=O)NC(CN2CCCC2=O)c2ccccc2)cn1 (stereo not drawn),69.6
17,CNc1cncc(C2CCCN2Cc2ccn(C)n2)n1 (stereo not drawn),-1.9
18,Cc1cc(NC(=O)NCC(O)c2ccc(F)cc2)n(C)n1 (stereo not drawn),18.3
19,CN(Cc1ccccc1)C(=O)[C@@H]1Cc2[nH]cnc2CN1C,42.2
20,CC(C)(C)c1n[nH]cc1CNCC1CCN(C2CC2)C1 (stereo not drawn),52.2
21,O=C(NC1CCCN(CCCc2ccccc2)C1)c1ccncc1 (stereo not drawn),-29.1
22,CCc1nnc2n1CCN(Cc1cccc3c1OCCO3)C2,43.7
23,Cc1csc(CNC(=O)NCC(O)c2ccc(F)cc2)n1 (stereo not drawn),-12.9

row,Compound,INHIBITION [%]
1,CSC1(CNC(=O)NC(C)c2ccc(F)cc2)CCOCC1 (stereo not drawn),-162
2,COc1ccc(F)c(CN2CCCC(O)(CNCC(C)(C)C)C2=O)c1 (stereo not drawn),50.2
3,CC(C(=O)Nc1ccc(N2CCOCC2)nc1)n1cncn1 (stereo not drawn),-27
4,CCn1nc(C)c(CN2CCC(c3ccn[nH]3)C2)c1C (stereo not drawn),-30.2
5,CSc1ccc(CN2C[C@@H]3CC[C@@](O)(c4ccc(C)cn4)[C@@H]3C2)cc1,57.5
6,CC(C)(C)c1ccc(S(=O)(=O)CCN2CCNC(=O)CC2)cc1,-97.7
7,CN(C)CCN(CC1CCCO1)S(=O)(=O)NCc1ccccc1 (stereo not drawn),62
8,O=C(CCN1CCOCC1)NC1CCCN(CC2CCCCC2)C1 (stereo not drawn),-80.2
9,CN1C(=O)CC(c2ccccc2)C12CCN(CC1CCOCC1)CC2 (stereo not drawn),36.1
10,O=C(O)c1cn(CC2CCCN(c3nccc4occc34)C2)nn1 (stereo not drawn),-30.1
11,Cc1ccc2cccc(S(=O)(=O)N(C)CC3CCN(C)C3)c2n1 (stereo not drawn),37.8
12,CCOc1c(F)cccc1C(=O)N(c1cccnc1)C(C)C,-2.56
13,CC(C(=O)N1CCCN(Cc2ccc(C#N)cc2)CC1)n1ccnc1 (stereo not drawn),-20.3
14,O=C(c1ccc(F)cc1)N1CCN2C[C@H](OCc3cccnc3)C[C@H]2C1,1.13
15,Cc1ccc(C(=O)N2CC3(CCNCC3)c3cc(Cl)ccc32)cn1,37.8
16,CC(C)NC(=O)c1sc2ccccc2c1C1CCC(CN)CC1 (stereo not drawn),0.324
17,Cc1cc(CN(C)Cc2ncc(-c3ccccc3)o2)no1,-107
18,CSCC(=O)N(C)Cc1noc(-c2ccccc2)n1,-229
19,CN(C)S(=O)(=O)N1C[C@H]2CC[C@@H](C1)N(CCC(=O)NCc1ccco1)C2,-109
20,O=C(C1CCC2(CCN(c3nncs3)CC2)CO1)N1CCCC1 (stereo not drawn),13.3
21,O=C1CC2(CCCNC2)C(=O)N1Cc1ccc(F)cc1 (stereo not drawn),-26
22,CC(C)[C@H]1CN(C2Cc3ccccc3C2)C[C@@H]1NS(C)(=O)=O,34.6
23,CCc1nc(NCCc2c(C)nn(CC)c2C)c2cnn(C)c2n1,-95.2

row,Compound,INHIBITION [%]
1,CC(C)C(=O)N1CCCC2(CCCN2CC2CCCC2)C1 (stereo not drawn),62
2,COCCCNC(=O)CN1CCOC(c2ccccc2)C1 (stereo not drawn),-41.4
3,CCc1ccc(NC(=O)CCN2CC(n3nc(C)cc3C)C2)cc1,-12.9
4,Cn1nc(C2CCCNC2)c2c(C(=O)NC3CC3)cc(C3CC3)nc21 (stereo not drawn),-98.6
5,Cn1ccc2c(cnc3nc(-c4ccncc4)nn32)c1=O,-169
6,COc1c(CNCc2ccnc(N3CCCC3)c2)c(C)nn1C,-64.4
7,COc1ccc(CNC(Cn2cncn2)c2ccccc2)cc1C (stereo not drawn),-102
8,Cc1nnc2n1CCN(C(=O)C(C)Oc1ccc(C#N)cc1)C2 (stereo not drawn),-140
9,N#CCCn1nc(C(F)(F)F)c2c1CCC2,-74.2
10,Cc1ccc(S(=O)(=O)N2CCC(S(=O)(=O)c3nncn3C)CC2)cc1C,-31.9
11,Cc1cc(C(=O)N2CCCC(N3CCNC3=O)C2)nn1C(C)(C)C (stereo not drawn),-37.9
12,COc1c(CNC2CCOc3c(Cl)cccc32)c(C)nn1C (stereo not drawn),10.1
13,O=C(CCc1ccsc1)N1CCCC(n2cncn2)C1 (stereo not drawn),-152
14,NC(=O)C1CCN(c2nc3nccc(-c4ccncc4)c3c(=O)[nH]2)CC1,-23
15,CCOc1ccc(Cl)cc1C(C(=O)O)N1CCCC1 (stereo not drawn),2.39
16,Cc1cc(C(=O)N2CCCCC2C)ccc1NC(=O)N1CCOCC1 (stereo not drawn),-137
17,CS(=O)(=O)N1CC2(CCCN2Cc2ccc(Cl)cc2)Cc2ccccc21 (stereo not drawn),-33
18,O=S(=O)(Cc1c(F)cccc1Cl)NCCCN1CCCCCC1,50.1
19,COCC1CC2(CCN(Cc3ccoc3)CC2)CN1Cc1ccccn1 (stereo not drawn),57.2
20,COc1ccccc1CN1CCCC(Cc2nccnc2N)C1 (stereo not drawn),62.1
21,O=C(N1CCSCC1)C1(O)Cc2ccccc2C1,-41.2
22,COc1ccc(-c2csc3c2c(N)nc(=O)n3CCN(C)C)cc1,-27.7
